Each structure is given as a SMILES string. Screen size: about 400,000 compounds; about 13,000 (3.2%) were called active. Entries that show only a call come without a potency. Another 18% or so got no clear call; they are omitted. Calls come from the whole dose curve; as a rule, active = well fitted cell-killing curve with a large enough effect; inconclusive = small, poorly fitted or top-dose-only effect, or effect the other way; inactive = flat fitted curve, though single readings scatter. For the sample, actives were picked, then their nearest neighbours and some compounds at random.

The text below walks through data of PubChem BioAssay AID1347076 (National Center for Advancing Translational Sciences (NCATS), 2019).
Potency is the fitted concentration of half-maximal effect.

This assay in a line: qHTS assay for MDR1-selective chemotherapeutics: Primary screen using the drug-selected MDR subline cells KB-V1. Note: nearly all actives have a fitted effect of over 60% in size. To be noted: KB-V1 MDR cells viability, CellTiter-Glo, 72 h; series mostly up to 46.1 µM. In outline: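 Following 72 h at 37 degrees C with compound, KB-V1 cell viability was read by CellTiter-Glo luminescence, medium being phenol-red-free DMEM plus 10% FBS; concentration-response parameters came from normalized, curve-fitted qHTS data.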
Take `COc1cccc(-c2cc3nc(NCCOc4ccccc4Cl)n(C)c(=O)c3s2)c1`: the Potency result was “inactive”.

On to `SCc1nc2ccc(Cl)cc2[nH]1`, for which the Potency result is “inactive”.

For `CCN(CC)c1ccc(NC(=O)CN2CCN(CC(=O)Nc3ccc(Cl)cc3)CC2)cc1`, the Potency entry was “inactive”.

For `c1cc(-c2ccc3[nH]ccc3c2)n2ccnc2c1`, the Potency entry was “inactive”.

In the case of `Cc1cc(C)cc(NC(=O)Cn2nc(N3CCN(c4ccccc4)CC3)ccc2=O)c1`, the Potency result was “inactive”.

As to `CC(=O)Nc1ccc2c3c(ccc([N+](=O)[O-])c13)CC2`, the Potency result was “inactive”.

Regarding `Cc1ccc(Cc2c(-c3ccc(Cl)cc3)nc3c4ccccc4ccn23)cc1`, the Potency result is “inactive”.

In the case of `CCOC(=O)N1CCN(C(c2ccnc3ccccc23)c2nnnn2-c2c(C)cccc2C)CC1` (stereo unspecified), the Potency entry is “inactive”.

For the compound `Cc1nn(CC(=O)N/N=C/c2ccc(F)cc2)c(C)c1[N+](=O)[O-]`, the Potency result was “inactive”.

For the compound `Cc1ccccc1NC(=O)Cc1nc(COC(=O)CNC(=O)c2ccc(Cl)cc2Cl)cs1`, the Potency entry was “inactive”.

In the case of `Cc1ccc(OCC(=O)Nc2ccccc2Sc2ccc(Cl)cc2)c([N+](=O)[O-])n1`, the Potency is 9.2 µM (active).

For the compound `Cc1cc(-c2n[nH]c(=S)n2/N=C/C(Br)=C/c2ccccc2)n[nH]1`, the Potency is 10.3 µM (active).

Take `COc1ccc(CCNC(=O)c2cn(C)c3ccc(S(=O)(=O)N(C)C4CCCCC4)cc3c2=O)cc1OC`: the Potency result is “inactive”.

As to `CCn1cc(CN2CCC(C(=O)Nc3cccc(-c4cccc(Cl)c4)c3)CC2)cn1`, the Potency result is “inactive”.

For `O=C(c1ccc(N2CCOCC2)c([N+](=O)[O-])c1)N1CCN(c2ccccc2F)CC1`, the Potency entry is “inactive”.

In the case of `COC(=O)Nc1nc2ccc(Sc3ccccc3)cc2[nH]1`, the Potency was 1.16 µM (active).

Turning to `COc1cccc(CNS(=O)(=O)c2ccc3c(c2)CC(C)N3C(=O)C2CCC2)c1` (stereo unspecified), the Potency result is “inactive”.

As to `COc1cccc(CNC(=O)c2nnn(CC(=O)Nc3cc(Cl)ccc3C)c2N)c1`, the Potency entry is “inactive”.

As to `CC(C)CCNC(=O)CN(C(=O)Cn1nnc(-c2ccc(F)cc2)n1)C1CCCC1`, the Potency is 10.3 µM (active).

In the case of `CC(=O)Nc1cc(-c2cccc(CO)c2)cn2c(-c3cccc(C(F)(F)F)c3)cnc12`, the Potency result is “inactive”.

For `O=C(CN1CCN(S(=O)(=O)c2ccc3ccccc3c2)CC1)NC(=O)NC1CCCCC1`, the Potency is 18.4 µM (active).

`COc1ccc(CCNC(=O)CCCCn2c(=O)c3ccccc3n(Cc3ccccc3)c2=O)cc1OC`: the Potency result was “inactive”.

With `O=C(NC(c1ccco1)c1cc(Cl)c2cccnc2c1O)c1ccccc1` (stereo unspecified), the Potency entry is “inactive”.

`CC(NC(=S)NNS(=O)(=O)c1ccc(C(C)(C)C)cc1)c1ccccc1` (stereo unspecified): the Potency entry was “inactive”.

`COc1cccc(CN(C)C(=O)CC[C@H]2O[C@@H](n3cnc4c(NC(=O)c5ccccc5)ncnc43)[C@H](O)[C@@H]2O)c1`: the Potency entry is “inactive”.

As to `COc1ccc(OC)c(NC(=O)CSC2=Nc3ccccc3C3=NC(CC(=O)NCCc4ccccc4)C(=O)N23)c1` (stereo unspecified), the Potency result is “inactive”.

Regarding `O=C(Nc1cccc(Cl)c1)c1csnn1`, the Potency result was “inactive”.

As for `Clc1ccccc1CSc1nnc(-c2ccco2)c(-c2ccco2)n1`, the Potency was 20.6 µM (active).

On to `CC(=O)c1c(N2CCN(c3ccc(F)cc3)CC2)nc(=S)n(-c2ccccc2)c1C`, for which the Potency result is “inactive”.

Take `CCN(CC)C(=O)C1=C(C)N(Cc2ccccc2)C(=O)C(CC(=O)NC(c2ccccc2)c2ccccc2)C1` (stereo unspecified): the Potency result is “inactive”.

On to `CCOc1ccc(S(=O)(=O)NCCC(=O)NNC(=O)c2ccc(F)cc2)cc1`, for which the Potency entry was “inactive”.

As to `O=C(CSc1nnc(-c2cccnc2)n1CCc1ccccc1)NCc1ccccc1`, the Potency entry was “inactive”.

Regarding `Cc1ccc(O)c(NC(=O)c2cc(-c3ccc(F)cc3)no2)c1`, the Potency entry was “inactive”.

For `CCc1ccc(OCCCn2c(CCCNC(=O)C3CCCCC3)nc3ccccc32)cc1`, the Potency entry is “inactive”.

`COc1ccc2c(c1)CCNC2Cc1ccc(OC)c(O)c1` (stereo unspecified): the Potency result was “inactive”.

Consider `O=c1c2ccccc2nc2n1C(CSc1ccc(F)cc1)CN2` (stereo unspecified), for which the Potency entry was “inactive”.

Turning to `Cc1cc2c(=O)n(C)c(SCC(=O)c3cc4ccccc4o3)nc2s1`, the Potency result is “inactive”.

Consider `CCOC(=O)/C(=C\c1ccc([N+](=O)[O-])cc1)C(=O)c1cc(C(C)=O)c(Nc2ccccc2)s1`, for which the Potency was 8.2 µM (active).

For `CC(=O)/C(=N\Nc1ccc(Cl)cc1Cl)Sc1cccc2cccnc12`, the Potency was 18.4 µM (active).

With `Brc1ccc(-c2noc(-c3ccccc3)n2)o1`, the Potency entry is “inactive”.

On to `CCCN(CCC)S(=O)(=O)c1cc2c(cc1Br)CCN2C(=O)CC`, for which the Potency result is “inactive”.

Take `CN1OC[C@@H]2CN(S(=O)(=O)c3cccc(C(F)(F)F)c3)[C@H](c3ccc(-c4cc5ccccc5o4)cc3)C[C@@H]21`: the Potency entry is “inactive”.

With `Cc1nnc(NC(=O)Nc2ccc(Cl)c(Cl)c2)s1`, the Potency is 18.4 µM (active).

Turning to `CCOC(=O)[C@]12CCC=C1N(Cc1ccccc1)C(=O)[C@H](CC(=O)N1CCCC1)C2`, the Potency entry is “inactive”.

As to `CC1CCN(c2ccc3c(c2)S(=O)(=O)c2cc(C(=O)O)ccc2C3=O)CC1`, the Potency entry was “inactive”.

`CCN(CC)CCNc1ncnc2c1cnn2-c1cc(Cl)ccc1C`: the Potency entry was “inactive”.

For the compound `COc1ccc(NC2CCCN(C(=O)c3ccccc3-c3ncc[nH]3)C2)cc1` (stereo unspecified), the Potency result was “inactive”.

Consider `Cc1ccc(NC(=O)c2cc3ccccc3o2)cc1`, for which the Potency entry was “inactive”.

Take `CCCCc1c(-c2ccc(Br)cc2)ncn1CCc1ccccc1OC`: the Potency was 20.6 µM (active).

Consider `Cc1cc2ccccc2n1CCNC(=O)c1ccc(F)cc1`, for which the Potency result was “inactive”.

On to `O=C(NCCCN1CCOCC1)c1ccc(N2CCCC2)c([N+](=O)[O-])c1`, for which the Potency entry was “inactive”.

As for `CC1CCCCN1CC(=O)N1CCCc2c1c(=O)oc1ccc(OCc3ccccc3)cc21` (stereo unspecified), the Potency entry was “inactive”.

Turning to `CSc1ccc(S(=O)(=O)N2CCC(C(=O)NCCc3ccccc3)CC2)cc1`, the Potency result is “inactive”.

As to `Cc1ccc(S(=O)(=O)N/N=C\c2cc3c(cc2[N+](=O)[O-])OCO3)cc1`, the Potency result was “inactive”.

`CN1CCN(C(CNC(=O)c2ccccc2F)c2ccc3c(c2)OCO3)CC1` (stereo unspecified): the Potency result was “inactive”.

`Clc1cccc[n+]1CCCC[n+]1ccccc1Cl`: the Potency entry was “inactive”.

Consider `CCCNC(=O)C1(C)CCN(Cc2ccc(Cl)c(Cl)c2)C1` (stereo unspecified), for which the Potency entry is “inactive”.

For the compound `Cc1ccc(-c2nc(-c3cccnc3)sc2CC(=O)Nc2ccc(C)c(Cl)c2)cc1`, the Potency is 8.2 µM (active).

For `CCOc1ccc(S(=O)(=O)N2CCCC(C(=O)N3CCC(C(N)=O)CC3)C2)cc1Cl` (stereo unspecified), the Potency entry was “inactive”.

For the compound `Oc1cc2c(cc1O)CN(C(=S)NCCc1ccc(Cl)cc1)CCC2`, the Potency is 14.6 µM (active).

Regarding `COc1cccc(NC(=O)CN(C)C(=O)/C=C/c2cc(OC)ccc2OC)c1`, the Potency was 10.3 µM (active).

In the case of `CC1CCN(c2ccc([N+](=O)[O-])cc2C(N)=O)CC1`, the Potency result is “inactive”.

With `COc1cccc(CNC(=O)c2ccc3c(Cl)c4c(nc3c2)CCCC4)c1`, the Potency result was “inactive”.

On to `CCN(CC)c1ccc(NC(=O)c2ccc(Cl)nc2)cc1`, for which the Potency is 4.61 µM (active).

Turning to `Cc1cc(C)c2c(=O)n3c(nc2c1)C(CC(C)C)NC(=O)c1cc2ccccc2cc1-3` (stereo unspecified), the Potency result was “inactive”.

On to `O=C(CCC1CCCC1)N=C1SC2CS(=O)(=O)CC2N1Cc1ccccc1` (stereo unspecified), for which the Potency entry is “inactive”.
